# Experimental data published in the supplement of paper PMC8728848.
# Shown is part of a subset that was picked to be rich in the strongest signals.
# Experiments:
# Test in all cases: glycan array binding signal (z-score within array); higher = stronger binding
# Conditions in all cases: glycan notation: IUPAC condensed, linker removed
# Fuc(a1-2)Gal(b1-3)GlcNAc = target: Fuc(a1-2)Gal(b1-3)GlcNAc
# How it was run: (§1)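 The binding signal is a Z-score computed within each array. Data were drawn from 3228 arrays in the Consortium for Functional Glycomics database, restricted to those with a known protein sequence. Scores were averaged over arrays of the same protein sequence at different concentrations or buffers, and over linkers, and negative values can be taken as non-binding.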
# Fuc(a1-2)Gal(b1-4)Glc = target: Fuc(a1-2)Gal(b1-4)Glc
# How it was run: as §1
# Fuc(a1-2)Gal(b1-4)GlcNAc = target: Fuc(a1-2)Gal(b1-4)GlcNAc
# How it was run: as §1
# [1] = target: Fuc(a1-2)Gal(b1-4)GlcNAc(b1-2)Man(a1-3)[Fuc(a1-2)Gal(b1-4)GlcNAc(b1-2)Man(a1-6)]Man(b1-4)GlcNAc(b1-4)GlcNAc
# How it was run: as §1
# [2] = target: Fuc(a1-2)Gal(b1-4)GlcNAc(b1-3)Gal(b1-4)GlcNAc
# How it was run: as §1
# [3] = target: Fuc(a1-2)Gal(b1-4)GlcNAc(b1-3)[Fuc(a1-3)[Gal(b1-4)]GlcNAc(b1-6)]Gal(b1-4)Glc
# How it was run: as §1
# [4] = target: Fuc(a1-2)Gal(b1-4)[Fuc(a1-3)]GlcNAc
# How it was run: as §1
# [5] = target: Fuc(a1-2)Gal(b1-4)[Fuc(a1-3)]GlcNAc(b1-3)Gal(b1-4)[Fuc(a1-3)]GlcNAc(b1-3)Gal(b1-4)[Fuc(a1-3)]GlcNAc
# How it was run: as §1
# [6] = target: Fuc(a1-2)[Gal(a1-3)]Gal(b1-4)[Fuc(a1-3)]Glc
# How it was run: as §1
# [7] = target: Fuc(a1-2)[Gal(a1-3)]Gal(b1-4)[Fuc(a1-3)]GlcNAc
# How it was run: as §1
# [8] = target: Fuc(a1-2)[GalNAc(a1-3)]Gal(b1-3)GlcNAc(b1-6)GalNAc
# How it was run: as §1
# [9] = target: Fuc(a1-2)[GalNAc(a1-3)]Gal(b1-4)GlcNAc
# How it was run: as §1
# [10] = target: Fuc(a1-2)[GalNAc(a1-3)]Gal(b1-4)GlcNAc(b1-2)Man(a1-3)[Fuc(a1-2)[GalNAc(a1-3)]Gal(b1-4)GlcNAc(b1-2)Man(a1-6)]Man(b1-4)GlcNAc(b1-4)GlcNAc
# How it was run: as §1
# [11] = target: Fuc(a1-3)[Gal(b1-4)]GlcNAc(b1-2)Man(a1-3)[Fuc(a1-3)[Gal(b1-4)]GlcNAc(b1-2)Man(a1-6)]Man(b1-4)GlcNAc(b1-4)[Fuc(a1-6)]GlcNAc
# How it was run: as §1
# [12] = target: Gal(a1-3)Gal(b1-3)GlcNAc(b1-2)Man
# How it was run: as §1
# [13] = target: Gal(b1-3)GlcNAc(a1-3)Gal(b1-4)GlcNAc
# How it was run: as §1
# Gal(b1-3)GlcNAc(b1-2)Man = target: Gal(b1-3)GlcNAc(b1-2)Man
# How it was run: as §1
# [14] = target: Gal(b1-3)[Neu5Ac(a2-6)]GlcNAc(b1-4)Gal(b1-4)Glc
# How it was run: as §1
# [15] = target: Gal(b1-4)GlcNAc(b1-3)GalNAc
# How it was run: as §1
# Gal3S6S(b1-4)GlcNAc = target: Gal3S6S(b1-4)GlcNAc
# How it was run: as §1
# Gal6S(b1-3)GlcNAc = target: Gal6S(b1-3)GlcNAc
# How it was run: as §1
# Gal6S(b1-4)Glc = target: Gal6S(b1-4)Glc
# How it was run: as §1
# GalNAc(b1-3)GalNAc = target: GalNAc(b1-3)GalNAc
# How it was run: as §1
# Glc(b1-4)Glc = target: Glc(b1-4)Glc
# How it was run: as §1
# GlcA(b1-3)GlcNAc = target: GlcA(b1-3)GlcNAc
# How it was run: as §1
# [16] = target: GlcNAc(a1-4)Gal(b1-3)GlcNAc
# How it was run: as §1
# [17] = target: GlcNAc(b1-3)Gal(b1-4)GlcNAc(b1-3)Gal(b1-4)GlcNAc(b1-2)Man(a1-3)[GlcNAc(b1-3)Gal(b1-4)GlcNAc(b1-3)Gal(b1-4)GlcNAc(b1-2)Man(a1-6)]Man(b1-4)GlcNAc(b1-4)[Fuc(a1-6)]GlcNAc
# How it was run: as §1
# [18] = target: GlcNAc(b1-3)Gal(b1-4)GlcNAc(b1-3)Gal(b1-4)GlcNAc(b1-3)Gal(b1-4)GlcNAc(b1-3)Gal(b1-4)GlcNAc(b1-2)Man(a1-3)[GlcNAc(b1-3)Gal(b1-4)GlcNAc(b1-3)Gal(b1-4)GlcNAc(b1-3)Gal(b1-4)GlcNAc(b1-3)Gal(b1-4)GlcNAc(b1-2)Man(a1-6)]Man(b1-4)GlcNAc(b1-4)[Fuc(a1-6)]GlcNAc
# How it was run: as §1
# Kdn(a2-3)Gal(b1-3)GlcNAc = target: Kdn(a2-3)Gal(b1-3)GlcNAc
# How it was run: as §1
# [19] = target: Neu5Ac(a2-3)Gal(b1-3)GalNAc
# How it was run: as §1
# [20] = target: Neu5Ac(a2-3)Gal(b1-3)GalNAc(b1-4)[Neu5Ac(a2-8)Neu5Ac(a2-3)]Gal(b1-4)Glc
# How it was run: as §1
# [21] = target: Neu5Ac(a2-3)Gal(b1-3)GlcNAc
# How it was run: as §1
# [22] = target: Neu5Ac(a2-3)Gal(b1-3)GlcNAc(b1-2)[Neu5Ac(a2-3)Gal(b1-3)GlcNAc(b1-4)]Man(a1-6)[Neu5Ac(a2-3)Gal(b1-3)GlcNAc(b1-2)Man(a1-3)]Man(b1-4)GlcNAc(b1-4)GlcNAc
# How it was run: as §1
# [23] = target: Neu5Ac(a2-3)Gal(b1-3)GlcNAc(b1-3)Gal(b1-4)GlcNAc
# How it was run: as §1
# [24] = target: Neu5Ac(a2-3)Gal(b1-3)[Fuc(a1-4)]GlcNAc
# How it was run: as §1
# [25] = target: Neu5Ac(a2-3)Gal(b1-3)[Fuc(a1-4)]GlcNAc(b1-3)Gal(b1-3)[Fuc(a1-4)]GlcNAc
# How it was run: as §1
# [26] = target: Neu5Ac(a2-3)Gal(b1-3)[Fuc(a1-4)]GlcNAc(b1-3)Gal(b1-4)[Fuc(a1-3)]GlcNAc
# How it was run: as §1
# [27] = target: Neu5Ac(a2-3)Gal(b1-3)]Neu5Ac(a2-3)Gal(b1-4)]GlcNAc
# How it was run: as §1
# [28] = target: Neu5Ac(a2-3)Gal(b1-4)GlcNAc(b1-2)Man(a1-3)[Neu5Ac(a2-3)Gal(b1-4)GlcNAc(b1-2)Man(a1-6)]Man(b1-4)GlcNAc(b1-4)GlcNAc
# How it was run: as §1
# [29] = target: Neu5Ac(a2-3)Gal(b1-4)GlcNAc(b1-3)Gal(b1-4)GlcNAc
# How it was run: as §1
# [30] = target: Neu5Ac(a2-3)Gal(b1-4)GlcNAc6S
# How it was run: as §1
# [31] = target: Neu5Ac(a2-3)Gal(b1-4)[Fuc(a1-3)]GlcNAc(b1-3)Gal
# How it was run: as §1
# [32] = target: Neu5Ac(a2-3)Gal6S(b1-4)GlcNAc
# How it was run: as §1
# [33] = target: Neu5Ac(a2-3)Gal6S(b1-4)[Fuc(a1-3)]GlcNAc
# How it was run: as §1
# [34] = target: Neu5Ac(a2-3)GalNAc(b1-4)GlcNAc
# How it was run: as §1
# [35] = target: Neu5Ac(a2-6)Gal(b1-4)GlcNAc(b1-3)Gal(b1-4)GlcNAc(b1-6)[Gal(b1-3)]GalNAc
# How it was run: as §1
# [36] = target: Neu5Ac(a2-6)Gal(b1-4)GlcNAc(b1-6)[Gal(b1-3)GlcNAc(b1-3)]Gal(b1-4)Glc
# How it was run: as §1
# Neu5Ac(a2-8)Neu5Ac = target: Neu5Ac(a2-8)Neu5Ac
# How it was run: as §1
# [37] = target: Neu5Ac(a2-8)Neu5Ac(a2-3)Gal(b1-3)GalNAc(b1-4)[Neu5Ac(a2-3)]Gal(b1-4)Glc
# How it was run: as §1
# [38] = target: Neu5Ac(a2-8)Neu5Ac(a2-8)Neu5Ac
# How it was run: as §1
# [39] = target: Neu5Ac(a2-8)Neu5Ac(a2-8)Neu5Ac(a2-8)Neu5Ac(a2-3)[GalNAc(b1-4)]Gal(b1-4)Glc
# How it was run: as §1
# [40] = target: Neu5Gc(a2-3)Gal(b1-4)GlcNAc(b1-3)Gal(b1-4)GlcNAc(b1-2)Man(a1-3)[Neu5Gc(a2-3)Gal(b1-4)GlcNAc(b1-3)Gal(b1-4)GlcNAc(b1-2)Man(a1-6)]Man(b1-4)GlcNAc(b1-4)GlcNAc
# How it was run: as §1
# [41] = target: Neu5Gc(a2-6)Gal(b1-4)GlcNAc
# How it was run: as §1
binder,measurement,setting,value
CBM40 CPF071 (Clostridium perfringens) (protein) MAHHHHHHVGTGSNDDDDKSPDPMLSSLGEYKDINLESSNASNITYDLEKYKNLDEGTIVVRFNSKDSKIQSLLGISNSKTKNGYFNFYVTNSRVGFELRNQKNEGNTQNGTENLVHMYKDVALNDGDNTVALKIEKNKGYKLFLNGKMIKEVKDTNTKFLNNIENLDSAFIGKTNRYGQSNEYNFKGNIGFMNIYNEPLGDDYLLSKTGETK,glycan array binding signal (z-score),Fuc(a1-2)Gal(b1-3)GlcNAc,-0.384
same,glycan array binding signal (z-score),Fuc(a1-2)Gal(b1-4)Glc,-0.55
same,glycan array binding signal (z-score),Fuc(a1-2)Gal(b1-4)GlcNAc,-0.027
same,glycan array binding signal (z-score),[1],-0.22
same,glycan array binding signal (z-score),[2],0.231
same,glycan array binding signal (z-score),[3],2.74
same,glycan array binding signal (z-score),[4],0.074
same,glycan array binding signal (z-score),[5],0.635
same,glycan array binding signal (z-score),[6],-0.299
same,glycan array binding signal (z-score),[7],-0.541
same,glycan array binding signal (z-score),[8],0.171
same,glycan array binding signal (z-score),[9],-0.116
same,glycan array binding signal (z-score),[10],-0.216
same,glycan array binding signal (z-score),[11],-0.443
same,glycan array binding signal (z-score),[12],0.599
same,glycan array binding signal (z-score),[13],-0.517
same,glycan array binding signal (z-score),Gal(b1-3)GlcNAc(b1-2)Man,-0.631
same,glycan array binding signal (z-score),[14],-0.087
same,glycan array binding signal (z-score),[15],-0.419
same,glycan array binding signal (z-score),Gal3S6S(b1-4)GlcNAc,-0.144
same,glycan array binding signal (z-score),Gal6S(b1-3)GlcNAc,-0.48
same,glycan array binding signal (z-score),Gal6S(b1-4)Glc,-0.246
same,glycan array binding signal (z-score),GalNAc(b1-3)GalNAc,0.09
same,glycan array binding signal (z-score),Glc(b1-4)Glc,2.37
same,glycan array binding signal (z-score),GlcA(b1-3)GlcNAc,0.262
same,glycan array binding signal (z-score),[16],-0.341
same,glycan array binding signal (z-score),[17],-0.411
same,glycan array binding signal (z-score),[18],-0.108
same,glycan array binding signal (z-score),Kdn(a2-3)Gal(b1-3)GlcNAc,-0.464
same,glycan array binding signal (z-score),[19],-0.019
same,glycan array binding signal (z-score),[20],-0.469
same,glycan array binding signal (z-score),[21],0.994
same,glycan array binding signal (z-score),[22],2.77
same,glycan array binding signal (z-score),[23],-0.328
same,glycan array binding signal (z-score),[24],2.38
same,glycan array binding signal (z-score),[25],0.256
same,glycan array binding signal (z-score),[26],1.09
same,glycan array binding signal (z-score),[27],10.7
same,glycan array binding signal (z-score),[28],-0.305
same,glycan array binding signal (z-score),[29],1.96
same,glycan array binding signal (z-score),[30],5.07
same,glycan array binding signal (z-score),[31],1.97
same,glycan array binding signal (z-score),[32],16.3
same,glycan array binding signal (z-score),[33],5.09
same,glycan array binding signal (z-score),[34],0.216
same,glycan array binding signal (z-score),[35],0.025
same,glycan array binding signal (z-score),[36],-0.069
same,glycan array binding signal (z-score),Neu5Ac(a2-8)Neu5Ac,0.538
same,glycan array binding signal (z-score),[37],-0.205
same,glycan array binding signal (z-score),[38],-0.128
same,glycan array binding signal (z-score),[39],-0.358
same,glycan array binding signal (z-score),[40],2.46
same,glycan array binding signal (z-score),[41],-0.336
